Data from PubChem BioAssay (EPA / NIEHS).
Results filed as inconclusive are left out. The source made the active and inactive calls. How the source made its calls: active means hit-call score of the fitted dose curve at least 0.9, where 1 is the maximum; inconclusive means response in the unintended direction; inactive means score below 0.9.

tested on: DIO1 (gene 1733); test: CCTE_GLTED_hDIO1: CCTE's human Deiodinase 1 (DIO1) Inhibition Assay, Great Lakes Toxicology and Ecology Division (GLTED) Lab (AID 2283987);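 further: isolated human DIO1 enzyme in a cell-free setup rather than cells; enzyme activity read as free iodide liberated from substrate via Sandell-Kolthoff colorimetry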
Method in brief: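 Inhibition read as reduced iodide release: after 3 h of human DIO1 with chemical, free iodide is quantified colorimetrically (Sandell-Kolthoff cerium/arsenic reaction). Triplicate plates, DMSO baseline.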

Row | Compound | AC50
1 | CCC(=C(c1ccc(O)cc1)c1ccc(OCCN(C)C)cc1)c1ccccc1 | 46.5 µM (active)
2 | CCCCCCCCCCCCN1CCCC1=O | 159 µM (active)
3 | O=c1c(-c2ccc(O)cc2)coc2cc(O)ccc12 | 17.2 µM (active)
4 | CCCCCCCCCCCCc1ccccc1S(=O)(=O)O | 96.3 µM (active)
5 | CC(C)(C)c1ccc(O)c(C(C)(C)C)c1 | 108 µM (active)
6 | ClC1=C(Cl)C(Cl)(Cl)C(Cl)=C1Cl | 78.5 µM (active)
7 | Cc1oc(-c2ccccc2)nc1CCOc1ccc(C[C@H](Nc2ccccc2C(=O)c2ccccc2)C(=O)O)cc1 | 72.1 µM (active)
8 | NC(=O)N1C(=O)C(C(=O)c2cc(Cl)cs2)c2cc(F)c(Cl)cc21 (centres undefined) | 37.4 µM (active)

target: Nucleoli Translocation, AR (gene 367) (UniProt P10275); test: UPITT_HCI_U2OS_AR_TIF2_Nucleoli_Antagonist: University of Pittsburgh U2OS Androgen Receptor-Transcriptional Intermediary Factor 2 (AR-TIF2) Antagonism High Content Imaging Assay for Nucleoli Translocation (AID 2283997)
Sequence (P10275 whole entry, looked up): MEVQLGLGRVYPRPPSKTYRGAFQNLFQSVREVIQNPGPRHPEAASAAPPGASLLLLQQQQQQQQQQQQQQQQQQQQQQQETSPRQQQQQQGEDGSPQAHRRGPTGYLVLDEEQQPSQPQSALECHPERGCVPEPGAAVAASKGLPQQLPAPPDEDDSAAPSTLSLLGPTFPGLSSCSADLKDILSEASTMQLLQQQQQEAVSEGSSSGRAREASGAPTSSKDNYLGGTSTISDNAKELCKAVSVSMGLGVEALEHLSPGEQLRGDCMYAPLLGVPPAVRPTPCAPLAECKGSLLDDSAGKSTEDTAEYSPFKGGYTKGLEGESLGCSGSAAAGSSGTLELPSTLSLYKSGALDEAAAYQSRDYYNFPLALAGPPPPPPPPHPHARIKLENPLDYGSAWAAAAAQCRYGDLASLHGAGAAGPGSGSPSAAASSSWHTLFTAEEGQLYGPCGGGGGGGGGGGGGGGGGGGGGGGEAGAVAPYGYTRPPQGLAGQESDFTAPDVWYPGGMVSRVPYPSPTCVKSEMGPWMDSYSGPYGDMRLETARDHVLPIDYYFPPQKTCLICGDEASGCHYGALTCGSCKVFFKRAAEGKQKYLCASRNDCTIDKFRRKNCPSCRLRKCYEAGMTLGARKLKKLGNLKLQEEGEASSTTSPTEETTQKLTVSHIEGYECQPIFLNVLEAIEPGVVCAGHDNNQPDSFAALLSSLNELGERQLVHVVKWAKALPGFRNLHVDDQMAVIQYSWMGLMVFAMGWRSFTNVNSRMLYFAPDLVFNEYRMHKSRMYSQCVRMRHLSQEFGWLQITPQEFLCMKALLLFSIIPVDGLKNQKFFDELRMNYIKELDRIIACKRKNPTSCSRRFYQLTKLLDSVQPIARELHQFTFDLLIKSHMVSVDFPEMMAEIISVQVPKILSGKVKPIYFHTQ
Method in brief: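 U2OS cells expressing RFP-tagged human AR and GFP-tagged TIF2 were imaged by high-content fluorescence microscopy for red AR signal in the nucleolar region. Compounds were screened at 20 uM final (0.2% DMSO), with activity fitted relative to DHT as baseline.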

Row | Compound | outcome | AC50
9 | CCC(=C(c1ccc(O)cc1)c1ccc(OCCN(C)C)cc1)c1ccccc1 | inactive | 
10 | O=c1c(-c2ccc(O)cc2)coc2cc(O)ccc12 | inactive | 
11 | CCCCCCCCCCCCc1ccccc1S(=O)(=O)O |  | 83 µM (active)
12 | CC(=O)CC(C)(C)O | inactive | 
13 | Nc1cccc2c(N)cccc12 |  | 33.3 µM (active)
14 | Cc1oc(-c2ccccc2)nc1CCOc1ccc(C[C@H](Nc2ccccc2C(=O)c2ccccc2)C(=O)O)cc1 |  | 67.6 µM (active)
15 | Oc1cc2ccccc2c2ccccc12 |  | 3.25 µM (active)
16 | c1ccc2c(c1)ccc1ccccc12 |  | 33.7 µM (active)
17 | COc1cc(CCC(=O)CC(=O)CCc2ccc(O)c(OC)c2)ccc1O |  | 26.6 µM (active)
18 | CCCCC[C@H](O)CC(=O)CCc1ccc(O)c(OC)c1 | inactive | 
19 | CCCOc1sc(C(=O)N2CCC(c3cc(CN)ccc3F)CC2)c(C)c1Br | inactive | 
